This is a sample that favours compounds with a hit; in the whole collection about 17% have one here.
TDP1 cell noCPT: qHTS for Inhibitors of human tyrosyl-DNA phosphodiesterase 1 (TDP1): qHTS in cells in absence of CPT; hit rate 15% among 420,000; Potency, µM (doses to about 46.2 µM), for inactives: top-dose activity change, negative = growth inhibition, hits mostly inhibitors; DT40 Tdp1-/- hTDP1 cells, no CPT, ATP luminescence, 48 h; further: on the % scale 0 is the no-effect control and ±100 the full control effect; nearly all actives have a fitted effect of over 55% in size
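Growth of hTDP1-complemented DT40 Tdp1-knockout cells is measured by ATP luminescence after at least 48 hr compound exposure at 37 °C, with DMSO substituting for the 20 nM CPT used in the parallel screen.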
ATXN2 expr inh: reduces ATXN2 reporter expression in HEK-293 cells | hit rate 0.72% among 360,000 | Potency, µM (top dose mostly 57 µM), inactives show top-dose activity change, negative = inhibition, hits mostly inhibitors | HEK-293 ATXN2-luciferase reporter, luminescence, 24 h | AID 1745845; further: on the % scale 0 is the no-effect control and ±100 the full control effect; nearly all actives have a fitted effect of over 55% in size
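qHTS (up to 57 uM final) was run with 24 h compound exposure of reporter cells at 37 °C. Each well was multiplexed: SteadyGlo luminescence measured ATXN2-luciferase expression after a fluorogenic Gly-Phe-AFC viability readout (25 uM final).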
S2 tox: reduces viability in counter-screen for ATXN expression inhibitors; Potency, µM (doses to about 56.7 µM), hits mostly cytotoxic; AID 651635; S2 cells (HEK-293 line with an ATXN2-luciferase reporter) viability, CellTiter-Fluor protease fluorescence, 24 h; hit rate 0.49% among 400,000; further: nearly all actives have a fitted effect of over 40% in size
DT40 TDP1 CPT: growth inhibition of DT40 Tdp1-/-;hTDP1 cells with camptothecin (screen for TDP1 inhibitors). chicken DT40 Tdp1-/-;hTDP1 cells + 20 nM CPT, ATP luminescence, 48 h. Potency, µM (titrated, usually from 46.2 µM), inactives show at the top dose activity change, negative = growth inhibition, most hits filed as inhibitors. hit rate 12% among 420,000; further: on the % scale 0 is the no-effect control and ±100 the full control effect; nearly all actives have a fitted effect of over 55% in size
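Chicken DT40 Tdp1-/- cells stably complemented with human TDP1 were seeded at 400 cells/well in medium containing 20 nM camptothecin, exposed to pin-transferred compounds, and grown at 37 °C for at least 48 hr. Viability was read as ATP luminescence.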
TGFb SMAD3 inh: inhibitors of TGF-b signaling. HepG2 CAGA-GFP TGF-b/SMAD3 reporter, GFP fluorescence, 18 h; TGF-beta stimulated, 500 pg/mL final. Potency, µM (doses to about 46.1 µM), for inactives: top-dose activity, negative = inhibition, hits mostly inhibitors. hit rate 1.2% among 410,000; further: on the % scale 0 is the no-effect control and ±100 the full control effect; nearly all actives have a fitted effect of over 65% in size
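Smad-responsive CAGA-GFP expression was quantified in HEPG2 cells exposed to compounds and 500 pg/mL final TGF-beta for 18 h at 37 degrees C; unstimulated wells defined full inhibition.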
HepG2 viability: counter-screen for TGF-b inhibitors: cytotoxicity in HepG2 cells; HepG2 CAGA-GFP viability, ATP luminescence, 18 h; Potency, µM (titrated, usually from 46.1 µM), for inactives: at the highest dose activity change, negative = cytotoxicity, usual class: cytotoxic; hit rate 0.76% among 410,000; AID 588856
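CellTiter-Glo luminescence gave cytotoxicity after 18 hours at 37 degrees C. The cells were HepG2 CAGA-GFP in 1% FBS DMEM, stimulated with 500 pg/mL TGF-beta after compound addition. %Activity was normalised to no-cell wells (complete cell-killing) and DMSO (no toxicity), and curves were fitted and classified.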
The depositor's hits bear a star; i = inactive; ? = inconclusive; / = no result shown; [ ] = dose if it differs, or a comment. The call rests on the fitted dose curve; in most records, active means well fitted curve in the direction sought with a large enough effect; inconclusive means small, poorly fitted or top-dose-only effect, or another doubt; inactive means no such curve, though single readings can be large; an effect the other way counts as inactive or inconclusive. Potency means the concentration at half of the fitted maximal effect.

SMILES	TDP1 cell noCPT	ATXN2 expr inh	S2 tox	DT40 TDP1 CPT	TGFb SMAD3 inh	HepG2 viability
CC(C)CC(=O)Nc1ccc2c(c1)nc(CCN1CCOCC1)n2C	9.4%	/	i	2.3%	14.1%	16.0%
CCOC(=O)c1c2c3c(cccc3[nH]c1=O)C(=O)c1ccccc1-2	-2.5%	-14.7%	i	-8.7%	2.5%	-17.9%
CCN(CC)S(=O)(=O)c1ccc(N2CCCC2)c(C(=O)Nc2ccc(OC)c(Cl)c2)c1	?	0.7%	i	?	0.0%	8.8%
O=C(Nc1cc(Cl)cc(Cl)c1)c1ccc(Cn2c(=O)[nH]c3ccsc3c2=O)cc1	?	-24.1%	18.9µM*	?	?	-37.3%
COc1ccc2ccccc2c1CNCc1ccc(C)cc1	?	?	i	?	?	-39.4%
CCC(C)NC(=O)CCC(=O)Nc1ccc2nc(N3CC(C)CC(C)C3)cc(C)c2c1 (centres undefined)	16.4µM*	2.5%	i	-16.6%	0.0%	15.7%
O=C(CCNc1ccc(F)cc1)c1cc2ccccc2o1	16.4µM*	15.1%	i	8.2µM*	?	2.1%
CCCCOc1ccc(C(=O)N(Cc2ccco2)Cc2ccco2)cc1	20.6µM*	/	/	?	?	-35.5%
Cc1ccc(NC2=C/C(=N/S(=O)(=O)c3cccs3)c3ccccc3C2=O)cc1C	7.31µM*	8.4%	i	?	-15.8%	-15.1%
O=C(c1ccc(Cn2c(=O)[nH]c3ccccc3c2=O)cc1)N1CCN(c2ccccc2)CC1	14.6µM*	-16.9%	i	18.4µM*	9.7%	-2.3%
O=C(Nc1c(C(=O)N2CCN(c3ccccc3F)CC2)oc2ccccc12)c1cccc(F)c1	?	11.9%	i	?	10.2%	-3.0%
CC(C)(C)OC(=O)N[C@H](C(=O)OC(C)(C)C)c1ccc2ccccc2c1	-26.6%	5.8%	i	8.2µM*	4.2%	-6.8%
CCCCNC(=O)COC(=O)c1ccccc1F	-10.1%	1.2%	i	1.3%	-0.9%	5.6%
Cc1ccc(CNC(=O)CCCn2c(=O)c3ccccc3n(CC(=O)NCc3ccco3)c2=O)cc1	-24.8%	-10.8%	i	-8.4%	4.4%	4.3%
COc1ccc(OC)c(CCNC(=O)c2c3c(nc4ccccc24)C(=O)N(C2CCCCC2)C3)c1	18.4µM*	/	/	?	-19.4%	-26.8%
COC(=O)c1ccc(N2CCN(C)CC2)c(NC(=O)COc2ccc(C)cc2)c1	-16.3%	-0.7%	i	?	-7.8%	-10.1%
Cc1ccc(-c2nc3ccccc3[nH]2)s1	16.4µM*	41.3%	i	9.2µM*	0.2%	-106.2%
COc1ccc(NC(=O)Cn2c(=O)ccc3cc(S(=O)(=O)N4CCCC4)ccc32)cc1Cl	13µM*	-24.4%	i	16.4µM*	-25.6%	-36.8%
CCC(Sc1nc2cc(OC)c(OC)cc2c(=O)n1CCc1ccc(OC)c(OC)c1)C(=O)NCCOC (centres undefined)	?	-12.6%	?	-27.5%	15.1%	-1.6%
COCCCn1c(=NC(C)=O)c(C#N)cc2c(=O)n3cccc(C)c3nc21	-28.9%	-4.4%	/	2.7%	-11.7%	7.5%
Cc1cccc(N2C(=O)CC(Sc3nnc(C)s3)C2=O)c1 (centres undefined)	6.51µM*	-3.1%	i	5.17µM*	?	0.5%
CC(C)C[C@@H](CN1CCC[C@H]1CN1C(=O)C(=O)NC[C@@H]1Cc1ccc(O)cc1)N1C[C@H](Cc2ccccc2)N(CCc2ccccc2)C(=O)C1=O	-3.1%	12.2%	i	?	/	/
O=C(Cc1ccc(Cl)cc1)NCC(c1cccs1)S(=O)(=O)c1ccccc1 (centres undefined)	?	-11.3%	i	?	-23.8%	-22.7%
O=C(NCCCO)C(=O)NCc1ccccn1	-17.7%	9.0%[11.3 µM]	i	3.6%	-0.9%	-1.2%
Cc1ccc(-c2nc3c(Cl)cc(C(F)(F)F)cn3c2Cc2cccc(F)c2)cc1	?	0.4%	i	?	-19.2%	-22.7%

Source: PubChem (National Center for Advancing Translational Sciences (NCATS))
